# Source: PubChem BioAssay (NCI)
# Compounds without any hit were thinned out: in the full panel of roughly 83,000, 20% have a hit.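 A percent growth of 40 corresponds to 60% growth inhibition; 0 means no net growth; -100 means all cells died. Active threshold: below 10.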 Values without a mark were called inactive. Activity calls are given as the source filed them.
# How the values were obtained:
# Test in all cases: NCI-60 one-dose screen, 48 h (100 = growth as untreated, 0 = no growth, -100 = all killed)
# Details in all cases: 10 µM unless noted
# SK-MEL-2 melanoma = tested on: SK-MEL-2 melanoma
# EKVX NSCLC = tested on: EKVX NSCLC
# SN12C renal = tested on: SN12C renal
# UO-31 renal = tested on: UO-31 renal
# TK-10 renal = tested on: TK-10 renal
# ACHN renal = tested on: ACHN renal
# CAKI-1 renal = tested on: CAKI-1 renal
# A498 renal = tested on: A498 renal
# CCRF-CEM leukemia = tested on: CCRF-CEM leukemia
# MOLT-4 leukemia = tested on: MOLT-4 leukemia
SMILES,growth (SK-MEL-2 melanoma),growth (EKVX NSCLC),growth (SN12C renal),growth (UO-31 renal),growth (TK-10 renal),growth (ACHN renal),growth (CAKI-1 renal),growth (A498 renal),growth (CCRF-CEM leukemia),growth (MOLT-4 leukemia)
N=C(N)SCc1cccc2c(CSC(=N)N)cccc12,106%,107%,94%,84.9%,106%,108%,94.4%,87.2%,119%,119%
Cc1ccc(C)c2c1C(O)(C#Cc1ccccc1)c1ccccc1C2(O)C#Cc1ccccc1 (stereo not given),15.9%,38.5%,71.5%,19.6%,58.8%,49.7%,71.9%,69.2%,27.5%,19.5%
Nc1nc(C(=O)N/N=C/c2ccc(N3CCOCC3)cc2)nn1-c1ccc(S(N)(=O)=O)cc1,104%,101%,103%,85.4%,94.4%,109%,89.8%,107%,112%,123%
NC(=O)c1c(NC(=O)c2ccc(Cl)cc2)sc2c1CCC(=O)C2,99.6%,92.7%,71.8%,40.7%,85.2%,45.6%,18.6%,77%,7.15% (active),46.3%
C=CC(=O)NCCOc1cccc(Nc2cc(NCCCNC(=O)C3CCC3)c(Br)cn2)c1,-43.8% (active),-13.6% (active),3.07% (active),-42.2% (active),-43.4% (active),7.24% (active),-38.2% (active),-54% (active),1.92% (active),-10.5% (active)
O=C(CCCCCCN1CC(=O)N2[C@@H](C3CCCCC3)c3[nH]c4ccccc4c3C[C@H]2C1=O)NO,69.2%,77.7%,-97.1% (active),84.8%,48.5%,88.7%,70.8%,82.1%,26.5%,10.3%
O=C1Nc2ccccc2/C1=C/c1cn(C[C@@H](O)Cn2c3ccccc3c(=O)c3ccccc32)c2ccccc12,79.9%,73.1%,73.7%,30.4%,90.6%,65.5%,74.2%,91.1%,70.5%,62.6%
CCN(CCO)CC(C)Nc1ccc([N+](=O)[O-])c2sc3ccccc3c(=O)c12 (stereo not given),36.6%,25.7%,28.2%,-15.6% (active),58.8%,11.5%,-3.3% (active),50.6%,35.6%,17.3%
COc1cc(C#Cc2ccc(=O)oc2C#Cc2ccccc2)cc(OC)c1OC,104%,115%,16%,76.6%,134%,89.3%,96.3%,119%,3.76% (active),33.4%
Cn1ncc2ccc(-c3nc(-c4ccccc4)[nH]c3-c3n[nH]c(=O)n3C3CC3)cc21,101%,96%,101%,93.1%,103%,97%,94.8%,48.7%,96.4%,93.5%
CN1CCN(Cc2ccc(NC(=O)c3cncc(C#Cc4cncc5[nH]ncc45)c3)cc2C(F)(F)F)CC1,-52.4% (active),26.3%,8.48% (active),-25% (active),12.5%,-0.725% (active),-52% (active),-49.5% (active),7.31% (active),3.77% (active)
Cc1cc(N2CCCCC2)nc(N2CCN(CC(=O)Nc3ccc4c(ccn4Cc4ccccc4)c3)CC2)n1,65.6%,62.1%,64.2%,30%,84%,76.6%,56.3%,8.63% (active),64.5%,52.6%
CCOC(=O)c1c(-c2ccc(Cl)cc2)c(C#N)c2c(C#N)c(N)nn2c1N,52.5%,60.1%,79.1%,66.4%,84.4%,72%,66%,29.3%,30.5%,25.6%
